In PubChem BioAssay (NCI):
Where “and” joins values, the source holds several entries; their conditions need not be identical. Equal entries are not always repeated. About 83,000 compounds went through this panel and 20% of them were active in at least one assay; those are over-represented in the sample as a whole.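 Single-dose data. Exposure time 48 hours. Values below 10 considered active.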 Calls of active or inactive are those of the source. Where a SMILES comes first, the peptide text is derived from it. The star is where a group is joined. Trt = c1ccc(C(c2ccccc2)(c2ccccc2)*)cc1; Cbz = O=C(OCc1ccccc1)*

test system: HOP-92 NSCLC; assay: NCI-60 one-dose screen, 48 h (100 = growth as untreated, 0 = no growth, -100 = all killed); details: 10 µM unless noted

SMILES | growth
O=C(/C=C/c1cccc(Cl)c1)c1ccccc1 | 88.1% (inactive)
O=C(Nc1cccc(Br)c1)Oc1ccc(Cl)c2cccnc12 | 40.7% [100 µM] (inactive)
CN(C)c1ccc(/C=N/N=C(\C#N)[S][Sn]([Cl])([c]2ccccc2)[c]2ccccc2)cc1 | -15.6% (active)
O=C1N[C@H]2[C@H](CS[C@H]2CCCCC(=O)N(CCP(c2ccccc2)c2ccccc2)CCP(c2ccccc2)c2ccccc2)N1 | 56.1% (inactive)
NC(=S)N/N=C\c1nccc2c(C(F)(F)C(F)(F)C(F)(F)F)cccc12 | -2.33% (active)
O=C1c2ccccc2C(=O)c2sc(Nc3cccc(Cl)c3)nc21 | 65.2% (inactive)
O[C@H]1[C@H]2c3cc4c(cc3CN3CCC(=C[C@@H]1O)[C@H]23)OCO4 | -3.91% (active)
CCCCCCCCCCCCCCCCOP(=O)([O-])OCC[N+](C)(C)C | -24.8% (active)
Nc1ncnc2c1ncn2C1OC(CO)C(O)C1O (stereo not drawn) | 93.4% (inactive) and 100% (inactive) and 89.5% (inactive)
CCOc1ccc(-c2nc3ccc(-c4nc5ccc(N6CCN(C)CC6)cc5[nH]4)cc3[nH]2)cc1 | -56.3% (active)
O=C(/C=C\c1cc(Br)ccc1O)/C=C/c1cc(Br)ccc1O | -40.1% (active)
CCC(=O)Sc1ccccc1C(=O)Nc1ccc(Cl)cc1 | 16.3% (inactive)
Oc1c(Br)c(Br)c(O)c(Br)c1Br | 142% (inactive)
COc1ccccc1OC(=O)Oc1ccccc1OC | 108% (inactive) and -0.941% (active)
O=C1c2cccnc2-c2nccc3c2c1nc1cc(Br)ccc13 | -17.1% (active) and -72.6% (active)
Nc1ccc(SSc2ccc(N)cc2)cc1 | 103% (inactive)
Cc1ccc2nc(C[n+]3ccc4ccccc4c3)ccc2c1 | 28% (inactive)

SMILES | growth
CN(C)CCOc1ccc2c(c1)C(=O)/C(=C\c1ncc([N+](=O)[O-])n1C)C2 | -54.3% (active)
N#CSCc1c(Cl)cccc1Cl | 53.7% (inactive)
C[N+](C)=c1ccc2nc3c(cc(NCCCNc4cc5oc6cc(=[N+](C)C)ccc-6nc5c5ccccc45)c4ccccc43)oc-2c1 | 59% (inactive)
COC(=O)C(CSC(c1ccccc1)(c1ccccc1)c1ccccc1)NC(=O)C(CC(N)=O)NC(=O)OCc1ccccc1 (stereo not drawn) (Cbz-Asn-Cys(Trt)-OMe; configuration not given here) | 55.7% (inactive)
S=C(N/N=C/c1ccccn1)Nc1ccccn1 | -2.58% (active)
O=C(/C=C\c1ccccc1)N1c2ccccc2CC1c1c[nH]c2ccccc12 (stereo not drawn) | 47.5% (inactive)
CC(=Nc1ccc(N(C)C)cc1)c1ccccc1 | 30.8% (inactive)
Cc1cc(N)c2ccccc2[n+]1CCCCCCCCCC[n+]1c(C)cc(N)c2ccccc21 | -22.2% (active) and 7.42% (active)
N[C@H](C(=O)O)[C@@H]1CC(Cl)=NO1 | 63.6% [20 µM] (inactive)
Cc1c2ccccc2c(C)c2c1ccc1ccccc12 | 88.6% (inactive)
O=C(O)c1ccc2c3c(ncnc13)-c1ccccc1C2=O | 81% (inactive)
CCC(c1cccc(O)c1)C(CC)c1cccc(O)c1 (stereo not drawn) | 57% (inactive)
Cc1ccnc2c1ccc1c(C)ccnc12 | 44.7% (inactive)
N#CSCC(=O)c1ccc(Cl)cc1 | -3.98% (active)
NC(N)=N/N=C/c1ccc([N+](=O)[O-])o1 | 106% (inactive)
Oc1c(Cl)c2ccccc2c2ccccc12 | 109% (inactive)
